Laboratory results as given in PubChem BioAssay (NCI).
Compounds without any hit were thinned out: in the full panel of roughly 83,000, 20% have a hit.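 Plates (96-well) were seeded with cells, treated with compound at one concentration, and incubated for 48 hours before percent growth was determined.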 A number with no mark means an inactive call. The source made the active and inactive calls. The calls were made as follows: active = growth percent below 10; inactive = the rest.

System: HL-60(TB) leukemia
Experiment: NCI-60 one-dose screen, 48 h (100 = growth as untreated, 0 = no growth, -100 = all killed)
Settings: 10 µM unless noted

Row | Structure (SMILES) | growth
1 | O=c1c2ccccc2n2cnc3ccc(Cl)c1c32 | 82.6%
2 | O=C(/C=C/c1ccc(Cl)cc1)c1ccccc1 | 99.9%
3 | CCNC(=O)Oc1ccc(/C(=C(/C)Cc2ccc(OC)cc2)c2ccc(OCCN(CC)CC)cc2)cc1 | 34.1%
4 | O=C1N(C[P+](c2ccccc2)(c2ccccc2)c2ccccc2)CCCN1C[P+](c1ccccc1)(c1ccccc1)c1ccccc1 | 62.9%
5 | COc1ccc(-c2nn(-c3cccc(Cl)c3)cc2-c2cc(-c3ccc(Br)cc3)nc(N)n2)cc1 | 88.4%
6 | CCCCc1ccc(Nc2nnc(SCC(=O)NC(=O)NCC)s2)cc1 | 95.2%
7 | Cc1nc(N=C(N)N)nc2ccc3ccccc3c12 | 22.6%
8 | CCCCc1ccc(C(O)(CCN2CC3CCC(CC3)C2)c2ccccc2)cc1 (stereo not given) | 84.5%
9 | COc1ccc(C#Cc2ccc(=O)oc2-c2cc(OC)c(OC)c(OC)c2)cc1O | 23.5%
10 | CC(=O)Nc1nonc1-c1nc2ccccc2n1Cc1ccc(C(C)(C)C)cc1 | 56.8%
11 | COc1cc2nccc(Oc3ccc(NC(=O)C4(C(=O)Nc5ccc(F)cc5)CC4)cc3)c2cc1O | 54.5%
12 | Nc1cc(NN=C(c2ccc(O)cc2)c2ccc(O)cc2)c([N+](=O)[O-])cc1[N+](=O)[O-] | 66.4%
13 | COc1cc(-c2cc(-c3ccc(Nc4ncnc5cc(Cl)ccc45)cc3)nc(N3CCN(C)CC3)n2)cc(OC)c1OC | 76.4%
14 | C=C(CNCCc1ccc(O)cc1)[C@@H]1CC[C@]2(CO)CC[C@]3(C)[C@H](CC[C@@H]4[C@@]5(C)CCC(N)C(C)(C)[C@@H]5CC[C@]43C)[C@@H]12 (stereo not given in full) | -47% (active)
15 | COc1cc2nc(SCc3cc(OC)c(OC)c(OC)c3)n(-c3ccccc3OC)c(=O)c2cc1OC | -16% (active)
16 | O=C(Nc1ncc(Cc2cccc(C(F)(F)F)c2)s1)c1ccc2c(c1)OCCO2 | -46.6% (active)
17 | Cc1cn(-c2nc3c(c(NCc4ccccc4)n2)COCC3)c2cccc(C(N)=O)c12 | 71.1% [0.5 µM]
18 | CS(=O)(=O)c1ccc(C(=O)N/N=C/c2cccc3ccccc23)cc1 | 37.5%
19 | CC1=C(C(=O)c2ccccc2)C(c2ccc3c(c2)OCO3)NC(=S)N1 (stereo not given) | 2.6% (active)
20 | O=C(NCCOCCOCCOCCNC(=O)c1cc2c(o1)C(=O)c1ccccc1C2=O)NC12CC3CC(CC(C3)C1)C2 | 1.17% (active)

Row | Structure (SMILES) | growth
21 | CCCc1cccc(CCC)c1O | 105%
22 | COc1cc(C2CC(c3ccc(Cl)cc3)=NN2C(C)=O)ccc1Oc1ccnc2cc(Cl)ccc12 (stereo not given) | 110%
23 | O=CN1N=C(c2ccc(Cl)cc2)CC1c1cccc(Nc2ccnc3cc(C(F)(F)F)ccc23)c1 (stereo not given) | 31.6%
24 | CN(C)CCC(=O)c1ccc([N+](=O)[O-])cc1 | 114%
25 | CC[C@H](C)[C@H](N)C(=O)O | 115%
26 | Cc1nc2sc(C(=O)Nc3ccc(Br)cc3)c(N)c2cc1C(O)c1ccccc1 (stereo not given) | 22.4%
27 | COc1cc(-c2nc(SCCC(C)C)nc(Nc3ccc(S(N)(=O)=O)cc3)c2C#N)cc(OC)c1OC | -18.9% (active)
28 | Cc1nn(-c2ccccc2)c(Oc2c(Cl)cccc2Cl)c1/C=N/N=c1\sc2ccccc2n1C | 43.1%
29 | O=C(/C=C/c1ccccc1)CC(c1ccccc1)N1CCOCC1 (stereo not given) | 70.7%
30 | O=[N+]([O-])c1ccc2c(c1)Cc1cc(I)ccc1-2 | 92.8%
31 | Cc1ccc(/C=C(\C#N)c2cc3ccccc3[nH]2)cc1 | 22.8%
32 | Cc1ccc(S(=O)(=O)n2cc(C3C(Cl)C(=O)N3c3ccc(N4CCOCC4=O)cc3)c3ccccc32)cc1 (stereo not given) | 22.1%
33 | Cc1ccc(Cl)cc1N1C(=O)CC(Sc2ccccc2N)C1=O (stereo not given) | 110%
34 | Nc1nc2ccc3[nH]ncc3c2c2c1CCCC2 | -23.4% (active)
35 | Nc1c(C(=O)Nc2ccccc2Cl)sc2nc3c(cc12)C(=O)CCC3 | 67.1%
36 | C/C(=N\Nc1ccc([N+](=O)[O-])cc1[N+](=O)[O-])c1ccc(Br)cc1 | 101%
37 | CC([C@H]1CCC2C3CCC4C[C@@H](NC=O)CC[C@]4(C)C3CC[C@@]21C)N(C)C (stereo not given in full) | -61.1% (active)
38 | Cc1cc(NS(=O)(=O)c2ccc(NC(=O)COc3ccc(-c4cc5ccccc5[nH]4)cc3)cc2)no1 | 7.86% (active)
39 | Nc1ncnc2[nH]c(=O)[nH]c12 | 140%
40 | CN1CCN(c2nc(C3=C(c4c[nH]c5ccccc45)C(=O)NC3=O)c3ccccc3n2)CC1 | 30.7%
